Test [1] in a line: NCI Yeast Anticancer Drug Screen. Data for the rad50 strain (AID 155).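 Note: 0% = growth of vehicle-only cultures of the same strain.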 As to conditions: S. cerevisiae rad50 strain growth inhibition, hits give high values. An outline of the steps: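 DNA repair mutant yeast, compound exposure, growth read-out; inhibition is taken relative to vehicle.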
Test [2] in a line: NCI Yeast Anticancer Drug Screen. Data for the mec2-1 strain (AID 157). Particulars: S. cerevisiae mec2-1 strain, hits give high values. Put shortly:
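Using mec2-1 yeast: add compound, measure growth, express inhibition versus vehicle-treated cultures.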

The nature of test [3]: NCI Yeast Anticancer Drug Screen. Data for the sgs1 mgt1 strain (AID 161).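 Note: 0% = growth of cultures given vehicle only.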 As to conditions: S. cerevisiae sgs1 mgt1 strain, hits give high values. Put shortly: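 Percent growth inhibition was derived by comparing compound-exposed mutant yeast with vehicle-exposed cultures. The strain carries alterations in DNA damage repair.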
Test [4] in a line: NCI Yeast Anticancer Drug Screen. Data for the cln2 rad14 strain (AID 165).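 Note: 0% = growth equal to vehicle treated cultures.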 As to conditions: S. cerevisiae cln2 rad14 strain, hits give high values. An outline of the steps: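 Yeast strain cln2 rad14, bearing defects in cell cycle control and DNA repair, serves as the test system; values reflect growth inhibition compared with vehicle.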
The nature of test [5]: NCI Yeast Anticancer Drug Screen. Data for the bub3 strain (AID 167). As to conditions: S. cerevisiae bub3 mutant strain, hits give high values. Put shortly:
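In this screen, a yeast mutant lacking normal mitotic checkpoint function is challenged with compound. Relative growth versus vehicle gives the inhibition value.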

Test [6] in a line: NCI Yeast Anticancer Drug Screen. Data for the mlh1 rad18 strain (AID 175). As to conditions: S. cerevisiae mlh1 rad18 strain growth inhibition, hits give high values. An outline of the steps:
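Steps: expose repair-defective yeast to compound; measure growth; express inhibition against vehicle-treated controls.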

[7] abbreviates: at 5.0 µM (retest, dose inferred, filed as 0.5).
The mark [8] stands for this setting: at 50.0 µM (retest, dose inferred, filed as 5.0).

The record followed here is PubChem BioAssay (NCI).

Compounds without any hit were thinned out: in the full panel of roughly 79,000, 15% have a hit. Values without a mark were called inactive. The source made the active and inactive calls. Cut-off read from the data, not from the text of the source: active = growth inhibition above about 70%; inactive = the rest.

Turning to `CC(NCCO)c1ccc2ccccc2c1` (configuration not stated), the growth inhibition in test [1] (setting [7]) is 0%; in test [1] (setting [8]), 8%; in test [1] (at 50.0 µM) it was 2.15%; in test [2] (setting [7]) it was 3%; in test [2] (setting [8]), -4%; in test [2] (at 50.0 µM) it was -13.2%. Besides, the growth inhibition in test [3] (setting [7]) is -10%; in test [3] (setting [8]), -6%; in test [3] (at 50.0 µM) it was 2.3%; in test [4] (setting [7]) it was 3%; in test [4] (setting [8]), -3%; in test [4] (at 50.0 µM) it was 30.7%. The growth inhibition in test [5] (setting [7]) was 3%; in test [5] (setting [8]), -1%; in test [5] (at 50.0 µM), -14.9%; in test [6] (setting [7]) it was -1%; in test [6] (setting [8]), 8%; in test [6] (at 50.0 µM), -3.8%.
Regarding `CCOC(=O)C1=C(c2ccccc2)c2ccccc2OC1C(=O)O` (configuration not stated), the growth inhibition is 8% in test [1] (setting [7]); 38% in test [1] (setting [8]); 26.5% in test [1] (at 50.0 µM); 22% in test [2] (setting [7]); 60% in test [2] (setting [8]); 14.8% in test [2] (at 50.0 µM). Moreover, the growth inhibition is 16% in test [3] (setting [7]); 64% in test [3] (setting [8]); 19.5% in test [3] (at 50.0 µM); 2% in test [4] (setting [7]); 38% in test [4] (setting [8]); 59.9% in test [4] (at 50.0 µM). Moreover, the growth inhibition in test [5] (setting [7]) is 16%; in test [5] (setting [8]) it was 29%; in test [5] (at 50.0 µM), 32.5%; in test [6] (setting [7]) it was 34%; in test [6] (setting [8]) it was 78% (active); in test [6] (at 50.0 µM) it was 55.8%.
Take `CCCCCCN(CCCCCC)P(=O)(N1CC1C)N1CC1C` (configuration not stated): the growth inhibition is -2% in test [1] (setting [7]); 99% (active) in test [1] (setting [8]); -11.6% in test [1] (at 50.0 µM); -5% in test [2] (setting [7]); 99% (active) in test [2] (setting [8]); 32.4% in test [2] (at 50.0 µM). The growth inhibition is -3% in test [3] (setting [7]); 33% in test [3] (setting [8]); 10.1% in test [3] (at 50.0 µM); 3% in test [4] (setting [7]); 99% (active) in test [4] (setting [8]); -7.75% in test [4] (at 50.0 µM). Also, the growth inhibition in test [5] (setting [7]) was 7%; in test [5] (setting [8]), 99% (active); in test [5] (at 50.0 µM), 81.2% (active); in test [6] (setting [7]) it was -2%; in test [6] (setting [8]), 99% (active); in test [6] (at 50.0 µM), 24.9%.
With `COc1ccc2nc3cc(Cl)ccc3c(Nc3nccs3)c2c1`, the growth inhibition in test [1] (setting [7]) was 14%; in test [1] (setting [8]), 90% (active); in test [1] (at 50.0 µM) it was 95.1% (active); in test [2] (setting [7]), 12%; in test [2] (setting [8]), 93% (active); in test [2] (at 50.0 µM) it was 70% (active). Further, the growth inhibition in test [3] (setting [7]) is 13%; in test [3] (setting [8]) it was 90% (active); in test [3] (at 50.0 µM), 94.4% (active); in test [4] (setting [7]), 9%; in test [4] (setting [8]) it was 87% (active); in test [4] (at 50.0 µM), 58.5%. The growth inhibition in test [5] (setting [7]) is 6%; in test [5] (setting [8]), 96% (active); in test [5] (at 50.0 µM), 94.5% (active); in test [6] (setting [7]), 6%; in test [6] (setting [8]), 94% (active); in test [6] (at 50.0 µM), 88.2% (active).
As for `Cn1c(CN(Cc2nc3ccccc3n2C)Cc2nc3ccccc3n2C)nc2ccccc21`, the growth inhibition in test [1] (setting [7]) was 7%; in test [1] (setting [8]) it was 73% (active); in test [1] (at 50.0 µM), 76.7% (active); in test [2] (setting [7]), 2%; in test [2] (setting [8]), 85% (active); in test [2] (at 50.0 µM) it was 87.9% (active). The growth inhibition in test [3] (setting [7]) is 3%; in test [3] (setting [8]), 72% (active); in test [3] (at 50.0 µM), 69.7%; in test [4] (setting [7]), 3%; in test [4] (setting [8]), 89% (active); in test [4] (at 50.0 µM) it was 68.8%. For the same molecule, the growth inhibition in test [5] (setting [7]) was 4%; in test [5] (setting [8]), 47%; in test [5] (at 50.0 µM) it was 56.2%; in test [6] (setting [7]), 3%; in test [6] (setting [8]), 80% (active); in test [6] (at 50.0 µM), 56%.
`Cc1cc(Cl)ccc1C(=O)c1ccc2ccccc2c1C(=O)O`: the growth inhibition in test [1] (setting [7]) was 8%; in test [1] (setting [8]), 44%; in test [1] (at 50.0 µM), 84% (active); in test [2] (setting [7]), -15%; in test [2] (setting [8]), 49%; in test [2] (at 50.0 µM), 82.5% (active). Also, the growth inhibition in test [3] (setting [7]) is 3%; in test [3] (setting [8]) it was 54%; in test [3] (at 50.0 µM), 78% (active); in test [4] (setting [7]) it was -7%; in test [4] (setting [8]), 65%; in test [4] (at 50.0 µM), 83.5% (active). Besides, the growth inhibition was -24% in test [5] (setting [7]); 87% (active) in test [5] (setting [8]); 82.4% (active) in test [5] (at 50.0 µM); -36% in test [6] (setting [7]); 52% in test [6] (setting [8]); 78.8% (active) in test [6] (at 50.0 µM).
In the case of `O=C1CSc2ccccc2-n2cccc21`, the growth inhibition is 5% in test [1] (setting [7]); 6% in test [1] (setting [8]); 9.55% in test [1] (at 50.0 µM); 11% in test [2] (setting [7]); 8% in test [2] (setting [8]); 3.35% in test [2] (at 50.0 µM). Besides, the growth inhibition in test [3] (setting [7]) was 6%; in test [3] (setting [8]) it was -4%; in test [3] (at 50.0 µM), 61.5%; in test [4] (setting [7]), 32%; in test [4] (setting [8]), 30%; in test [4] (at 50.0 µM) it was -1.1%. The growth inhibition was 77% (active) in test [5] (setting [7]); 77% (active) in test [5] (setting [8]); -11.2% in test [5] (at 50.0 µM); 5% in test [6] (setting [7]); 15% in test [6] (setting [8]); 1.95% in test [6] (at 50.0 µM).
As to `Cc1ccnc(NCCN(C)C)c1`, the growth inhibition was 2% in test [1] (setting [7]); -1% in test [1] (setting [8]); 98.5% (active) in test [1] (at 50.0 µM); 1% in test [2] (setting [7]); 4% in test [2] (setting [8]); 98.2% (active) in test [2] (at 50.0 µM). In addition, the growth inhibition in test [3] (setting [7]) was 3%; in test [3] (setting [8]), 1%; in test [3] (at 50.0 µM), 97.5% (active); in test [4] (setting [7]), -6%; in test [4] (setting [8]), 1%; in test [4] (at 50.0 µM) it was 98.3% (active). Further, the growth inhibition is -1% in test [5] (setting [7]); -2% in test [5] (setting [8]); 99.3% (active) in test [5] (at 50.0 µM); -1% in test [6] (setting [7]); -1% in test [6] (setting [8]); 98.7% (active) in test [6] (at 50.0 µM).
On to `C[N+]1(Cc2ccc([N+](=O)[O-])cc2)CCC[C@H]1c1ccc[n+](Cc2ccc([N+](=O)[O-])cc2)c1` (some centres not stated), for which the growth inhibition in test [1] (setting [7]) is 0%; in test [1] (setting [8]) it was 27%; in test [1] (at 50.0 µM) it was 10.2%; in test [2] (setting [7]), -1%; in test [2] (setting [8]), 13%; in test [2] (at 50.0 µM) it was 8.85%. In addition, the growth inhibition is -15% in test [3] (setting [7]); -2% in test [3] (setting [8]); 65.1% in test [3] (at 50.0 µM); -7% in test [4] (setting [7]); 0% in test [4] (setting [8]); 63.2% in test [4] (at 50.0 µM). In addition, the growth inhibition in test [5] (setting [7]) was 2%; in test [5] (setting [8]), 11%; in test [5] (at 50.0 µM), 9.65%; in test [6] (setting [7]), -28%; in test [6] (setting [8]), 24%; in test [6] (at 50.0 µM), 84.6% (active).
